Data published in PubChem BioAssay AID1159580 (chemical genetic matrix, 2015).
Hit rate of the full screen: of about 5,500 compounds, about 2,000 (36%) were called active. Not shown: some 18% with an inconclusive outcome. Rule as the data show it: active = normalized growth mostly below about 0.91 (no sharp cut-off); inconclusive = no clear call, values can overlap the other calls; inactive = mostly above about 0.92. Some of the results follow.

Assay: chemical genetic growth profiling, strain panel (AID 1159580);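 also: tested at 20 µM; growth read once vehicle control cultures reached saturation at 30 °C; 1 = growth at the plate median or of vehicle wells; lower values mean less growth of the strain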
Conditions: growth OD

Measured: normalized growth

O=C(O)CF
active: S. cerevisiae deletion strains, locus YOR184W, strain ser1, hits give low values 0.872
inactive: S. cerevisiae deletion strains, locus YJR043C, strain POL32, hits give low values 0.984 | S. cerevisiae deletion strains, locus YJR075W, strain HOC1, hits give low values 0.992 | S. cerevisiae deletion strains, locus YKL009W, strain mrt4, hits give low values 0.915 | S. cerevisiae deletion strains, locus YKL068W, hits give low values 1.01 | S. cerevisiae deletion strains, locus YKL085W, strain MDH1 (second series), hits give low values 1 | S. cerevisiae deletion strains, locus YKL085W, strain MDH1, hits give low values 1 | S. cerevisiae deletion strains, locus YKL160W, strain elf1, hits give low values 0.988 | S. cerevisiae deletion strains, locus YKL190W, strain CNB1, hits give low values 1 | S. cerevisiae deletion strains, locus YKR001C, strain vps1, hits give low values 0.976 | S. cerevisiae deletion strains, locus YKR026C, strain gcn3, hits give low values 1.03 | S. cerevisiae deletion strains, locus YKR091W, strain srl3, hits give low values 1.02 | S. cerevisiae deletion strains, locus YLL001W, strain dnm1, hits give low values 1.02 | S. cerevisiae deletion strains, locus YLL026W, hits give low values 1.01 | S. cerevisiae deletion strains, locus YLL041C, strain sdh2, hits give low values 1.03 | S. cerevisiae deletion strains, locus YLR027C, strain aat2, hits give low values 1.01 | S. cerevisiae deletion strains, locus YLR039C, strain RIC1, hits give low values 0.997 | S. cerevisiae deletion strains, locus YLR058C, strain SHM2, hits give low values 0.993 | S. cerevisiae deletion strains, locus YLR102C, strain apc9, hits give low values 0.99 | S. cerevisiae deletion strains, locus YLR221C, strain rsa3, hits give low values 1.03 | S. cerevisiae deletion strains, locus YLR258W, strain gsy2, hits give low values 1.04 | S. cerevisiae deletion strains, locus YLR262C, strain YPT6 (second series), hits give low values 1.04 | S. cerevisiae deletion strains, locus YLR262C, strain YPT6, hits give low values 1.01 | S. cerevisiae deletion strains, locus YLR268W, strain sec22, hits give low values 0.974 | S. cerevisiae deletion strains, locus YLR320W, strain mms22, hits give low values 1.04 | S. cerevisiae deletion strains, locus YLR330W, strain CHS5, hits give low values 0.991 | S. cerevisiae deletion strains, locus YLR342W, strain FKS1 (second series), hits give low values 0.989 | S. cerevisiae deletion strains, locus YLR342W, strain FKS1, hits give low values 1.02 | S. cerevisiae deletion strains, locus YLR357W, strain rsc2, hits give low values 1.02 | S. cerevisiae deletion strains, locus YLR370C, strain arc18, hits give low values 1.04 | S. cerevisiae deletion strains, locus YLR371W, strain rom2, hits give low values 0.968 | S. cerevisiae deletion strains, locus YLR384C, strain iki3, hits give low values 1.02 | S. cerevisiae deletion strains, locus YLR418C, strain cdc73, hits give low values 1.04 | S. cerevisiae deletion strains, locus YML016C, strain PPZ1, hits give low values 0.99 | S. cerevisiae deletion strains, locus YML032C, strain rad52, hits give low values 0.947 | S. cerevisiae deletion strains, locus YML120C, strain ndi1, hits give low values 1.04 | S. cerevisiae deletion strains, locus YML124C, strain tub3, hits give low values 0.985 | S. cerevisiae deletion strains, locus YMR058W, strain fet3, hits give low values 1.02 | S. cerevisiae deletion strains, locus YMR078C, strain ctf18, hits give low values 0.984 | S. cerevisiae deletion strains, locus YMR125W, strain sto1, hits give low values 0.986 | S. cerevisiae deletion strains, locus YMR129W, hits give low values 1.02 | S. cerevisiae deletion strains, locus YMR205C, strain PFK2, hits give low values 1.02 | S. cerevisiae deletion strains, locus YMR223W, strain ubp8, hits give low values 0.94 | S. cerevisiae deletion strains, locus YMR231W, strain pep5, hits give low values 1.02 | S. cerevisiae deletion strains, locus YMR263W, strain SAP30, hits give low values 1.02 | S. cerevisiae deletion strains, locus YMR307W, strain GAS1, hits give low values 0.945 | S. cerevisiae deletion strains, locus YNL067W, strain RPL9B, hits give low values 1.02 | S. cerevisiae deletion strains, locus YNL071W, strain lat1, hits give low values 1.03 | S. cerevisiae deletion strains, locus YNL128W, strain TEP1, hits give low values 1.01 | S. cerevisiae deletion strains, locus YNL153C, strain GIM3, hits give low values 1.04 | S. cerevisiae deletion strains, locus YNL209W, strain ssb2, hits give low values 1.02 | S. cerevisiae deletion strains, locus YNL233W, strain BNI4, hits give low values 1.02 | S. cerevisiae deletion strains, locus YNL248C, strain rpa49, hits give low values 0.972 | S. cerevisiae deletion strains, locus YNL250W, strain rad50, hits give low values 0.987 | S. cerevisiae deletion strains, locus YNL271C, strain bni1, hits give low values 0.985 | S. cerevisiae deletion strains, locus YNL298W, strain CLA4, hits give low values 0.94 | S. cerevisiae deletion strains, locus YNL307C, strain MCK1, hits give low values 0.954 | S. cerevisiae deletion strains, locus YNL322C, strain KRE1 (second series), hits give low values 1.02 | S. cerevisiae deletion strains, locus YNL322C, strain KRE1, hits give low values 1 | S. cerevisiae deletion strains, locus YNR049C, strain mso1, hits give low values 1.02 | S. cerevisiae deletion strains, locus YNR052C, strain pop2, hits give low values 0.949 | S. cerevisiae deletion strains, locus YOL006C, strain TOP1, hits give low values 0.988 | S. cerevisiae deletion strains, locus YOL012C, strain htz1 1.93 | S. cerevisiae deletion strains, locus YOL147C, strain pex11, hits give low values 0.993 | S. cerevisiae deletion strains, locus YOR001W, strain rrp6, hits give low values 1.03 | S. cerevisiae deletion strains, locus YOR061W, strain CKA2, hits give low values 0.975 | S. cerevisiae deletion strains, locus YOR069W, strain VPS5, hits give low values 0.99 | S. cerevisiae deletion strains, locus YOR070C, strain gyp1, hits give low values 1.02 | S. cerevisiae deletion strains, locus YOR080W, strain dia2, hits give low values 1.02 | S. cerevisiae deletion strains, locus YOR083W, strain WHI5, hits give low values 0.992 | S. cerevisiae deletion strains, locus YOR106W, strain vam3, hits give low values 0.998 | S. cerevisiae deletion strains, locus YOR136W, strain idh2, hits give low values 0.978 | S. cerevisiae deletion strains, locus YOR144C, strain elg1, hits give low values 0.987 | S. cerevisiae deletion strains, locus YOR265W, strain rbl2, hits give low values 1.02 | S. cerevisiae deletion strains, locus YOR270C, strain vph1, hits give low values 1.02 | S. cerevisiae deletion strains, locus YOR290C, strain snf2, hits give low values 1.02 | S. cerevisiae deletion strains, locus YOR316C, strain cot1, hits give low values 0.984 | S. cerevisiae deletion strains, locus YPL051W, strain arl3, hits give low values 1 | S. cerevisiae deletion strains, locus YPL055C, strain LGE1, hits give low values 1.04 | S. cerevisiae deletion strains, locus YPL078C, strain atp4, hits give low values 0.982 | S. cerevisiae deletion strains, locus YPL106C, strain sse1, hits give low values 1.06 | S. cerevisiae deletion strains, locus YPL240C, strain hsp82, hits give low values 1.02 | S. cerevisiae deletion strains, locus YPL241C, strain CIN2, hits give low values 0.998 | S. cerevisiae deletion strains, locus YPR119W, strain clb2, hits give low values 1 | S. cerevisiae deletion strains, locus YPR141C, strain kar3, hits give low values 0.993 | S. cerevisiae deletion strains, locus YPR163C, strain tif3, hits give low values 0.993 | S. cerevisiae deletion strains, locus YPR167C, strain met16, hits give low values 0.99 | S. cerevisiae deletion strains, strain wtn01, hits give low values 0.992 | S. cerevisiae strains, strain wild type, hits give low values 0.999
